Counter-ions that a name gives are not always drawn. Whole data set: some 2,000 compounds, median “fractional viability relative to vehicle” near 0.92, cut for the lowest 2% near 0.11. Many of the other results were omitted from the sample, so the lowest values are more common in it than they were.
System: TYKNU
Test: fractional viability relative to vehicle; TYKNU is a high-grade serous ovarian cancer line; higher = less growth inhibition
Settings: 72 h, genotype: OPA1 knockout (sgOPA1 #2)
Method in brief: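 TYKNU control cells or lentiCRISPRv2 knockout derivatives were seeded at 500 cells per well into drug-stamped 384-well plates holding a ~2100-compound library at 2 or 10 μM, in duplicate. Cells were grown at 37 °C in 5% CO2 in RPMI 1640 with 10% FBS, and drug treatment lasted 72 h. Viability was read by Cell Titer Glo luminescence. Duplicate treatment wells were averaged and normalised to duplicate control wells from the same plate position.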

| Compound | fractional viability (2uM) | fractional viability (10uM) |
| --- | --- | --- |
| CN1CCN(Cc2ccc(Nc3ncc(Cl)c(Nc4ccccc4S(=O)(=O)N(C)C)n3)cc2)CC1 | 0.451 | 0.421 |
| COc1cc(OC)c(C(=O)CCCN2CCCC2)c(OC)c1 [Buflomedil HCl] | 0.851 | 0.685 |
| C=C1/C(=C\C=C2/CCC[C@]3(C)[C@@H]([C@H](C)CCCC(C)(C)O)CC[C@@H]23)C[C@@H](O)C[C@@H]1O [Calcitriol] | 0.965 | 0.937 |
| c1ccc(Cn2c(-c3ccc(OC[C@H](C4CCNCC4)n4c(-c5ccccc5)nc5ccccc54)cc3)nc3ccccc32)cc1 [Deltarasin] | 1.14 | 0.0644 |
| COc1ccc(-c2ccc3ncc4c(c3c2)n(-c2ccc(N3CCNCC3)c(C(F)(F)F)c2)c(=O)n4C)cn1 | 0.111 | 0.0546 |
| Nc1ncnc2c1C(=O)N(c1ccc([C@H]3CC[C@H](CC(=O)O)CC3)cc1)CCO2 | 0.723 | 0.773 |
| Cc1ccc(C(=O)Nc2ccc(CN3CCN(C)CC3)c(C(F)(F)F)c2)cc1C#Cc1cnc2cccnn12 | 0.67 | 0.106 |
| Cc1cc(C(N)=O)ccc1-n1c(CCC(=O)O)ccc1-c1ccc(-n2ccnc2)cc1 | 0.877 | 0.84 |
| CN1CCCN(C(=O)c2cccc(-c3ccc(/C=C4/C(=O)Nc5ccc(Cl)cc54)o3)c2)CC1 | 0.132 | 0.0251 |
| O=C1C(=O)N(Cc2ccc(Cl)c(Cl)c2)c2ccccc21 [Apoptosis Activator 2] | 0.461 | 0.287 |
| NC(=O)c1ccc(N(C(N)=O)c2c(F)cccc2F)nc1-c1ccc(F)cc1F | 1.19 | 1.05 |
| C=C1C(=O)O[C@@H]2/C=C(\C)CC/C=C(\C)CC[C@@H]12 [Costunolide] | 1.15 | 0.522 |
| C[C@H](Nc1ncnc2[nH]cnc12)c1cc2ccc(F)cc2nc1-c1ccccn1 | 0.879 | 0.836 |
| Nc1ccc(-c2ccc3ncc4ccc(=O)n(-c5cccc(C(F)(F)F)c5)c4c3c2)cn1 [Torin 2] | 0.36 | 0.363 |
| CC(C)NCC(O)COc1cccc2ccccc12 (configuration not stated) [Propranolol HCl] | 0.809 | 1.12 |
| CC(C)(Cc1ccc2ccccc2c1)NC[C@@H](O)COc1cccc(Cl)c1C#N | 1.06 | 0.0653 |
| CCCCN1CCCC[C@H]1C(=O)Nc1c(C)cccc1C [Levobupivacaine HCl] | 1.06 | 0.949 |
| COc1cc2c(cc1OC)CC(=O)N(CCCN(C)C[C@H]1Cc3cc(OC)c(OC)cc31)CC2 [Ivabradine HCl] | 1.02 | 0.967 |
| CC(=O)c1cc2c(o1)C(=O)c1ccccc1C2=O [Napabucasin] | 0.0542 | 0.0318 |
| NC(=O)N/N=C/c1ccc([N+](=O)[O-])o1 [Nitrofural] | 1.55 | 1.47 |
| CC(C)c1nc(N(C)S(C)(=O)=O)nc(-c2ccc(F)cc2)c1/C=C/[C@@H](O)C[C@@H](O)CC(=O)O [Rosuvastatin Calcium] | 1.06 | 1.07 |
| COc1cccc2c1C(=O)c1c(O)c3c(c(O)c1C2=O)C[C@@](O)(C(=O)CO)C[C@@H]3O[C@H]1C[C@H](N)[C@H](O)[C@H](C)O1 [Doxorubicin (Adriamycin)] | 0.738 | 0.726 |
| C1=N/C2=N/c3ccc(OCCN4CCCC4)c(c3)COC/C=C/COCc3cccc(c3)C(=C1)N2 [Pacritinib (SB1518)] | 0.318 | 0.0734 |
| CCC[C@H](Nc1nc(-c2ccc(NC(=O)NCC)c(OC)c2)ncc1C)c1cccnc1 [CYT997 (Lexibulin)] | 0.378 | 0.361 |

| Compound | fractional viability (2uM) | fractional viability (10uM) |
| --- | --- | --- |
| C=CC(=O)Nc1cccc(Oc2nc(Nc3ccc(N4CCN(C)CC4)cc3)ncc2Cl)c1 | 0.825 | 0.5 |
| C=CC(=O)Nc1ccc2ncnc(Nc3cccc(Br)c3)c2c1 | 0.982 | 0.588 |
| COc1cc2ncnc(Nc3ccc(O)c(Br)c3)c2cc1OC | 1.37 | 1.19 |
| COC(=O)N1CCN(Cc2cccc(NC(=O)Nc3ccc(C)nc3)c2F)CC1 | 1.01 | 0.982 |
| C=CC(=O)Nc1cccc(Nc2nc(Nc3ccc(NC4CN(CCF)C4)cc3OC)ncc2C(F)(F)F)c1 | 0.897 | 0.432 |
| CCOc1cc(C(C)(C)C)ccc1C1=N[C@@](C)(c2ccc(Cl)cc2)[C@@](C)(c2ccc(Cl)cc2)N1C(=O)N1CCN(CCCS(C)(=O)=O)CC1 | 0.49 | 0.469 |
| CC(C)(C)c1ccc(S(=O)(=O)/C=C/C#N)cc1 | 0.357 | 0.0658 |
| C[C@H](NC(=O)CCc1nc2ccccc2c(=O)[nH]1)c1ccccc1 | 0.861 | 0.876 |
| CCN(CC)CCCC(C)Nc1c2ccc(Cl)cc2nc2ccc(OC)cc12 (configuration not stated) [Quinacrine 2HCl] | 0.837 | 0.105 |
| CCCCC(C=O)NC(=O)C(CC(C)C)NC(=O)C(CC(C)C)NC(C)=O (configuration not stated) | 0.8 | 0.939 |
| COc1cc2nc(N3CCCN(C)CC3)nc(NC3CCN(Cc4ccccc4)CC3)c2cc1OC | 0.506 | 0.0546 |
| C[C@H](CCC(=O)NCCS(=O)(=O)O)[C@H]1CC[C@H]2[C@@H]3[C@@H](O)C[C@@H]4C[C@H](O)CC[C@]4(C)[C@H]3CC[C@]12C [Sodium Tauroursodeoxycholate (TUDC)] | 0.832 | 0.834 |
| Cc1cc(/N=N/c2ccc(S(=O)(=O)Nc3ccccn3)cc2)c(N)cc1O | 0.89 | 0.64 |
| COc1cccc(-n2c(=O)[nH]c3cc(Cl)n(-c4ccc(-c5cccc(OC)c5O)cc4)c3c2=O)c1 | 0.827 | 0.807 |
| CCOC(=O)[C@@H](N)Cc1ccc(-c2cc(O[C@H](c3ccc(Cl)cc3-n3ccc(C)n3)C(F)(F)F)nc(N)n2)cc1 [Telotristat Etiprate (LX 1606 Hippurate)] | 0.935 | 0.335 |
| O=C(NCc1ccncc1)C12CC3CC(C1)CC(c1ccc(Cl)cc1)(C3)C2 | 1.06 | 0.861 |
| O=C(NNc1nc2cc(F)ccc2n2cccc12)c1cnccn1 | 0.576 | 0.643 |
| Cc1nc(C#Cc2ccnc(Cl)c2)c(C)n1-c1ccc(OC(F)(F)F)cc1 | 1.08 | 0.815 |
| CNS(=O)(=O)Nc1nccc(Cc2c(C)c3ccc(Oc4ncccn4)cc3oc2=O)c1F | 0.508 | 0.376 |
| COc1ccc([C@H]2CNC(=O)C2)cc1OC1CCCC1 [S- (+)-Rolipram] | 1.2 | 1.04 |
| Cn1cc(-c2cnn3c(N)c(Br)c([C@@H]4CCCNC4)nc23)cn1 | 0.571 | 0.814 |
| Cc1ccc(S(=O)(=O)c2ccc([N+](=O)[O-])o2)cc1 | 0.0667 | 0.0291 |
| O=C(O)c1ccc(-c2c[nH]c3ncc(-c4ccccc4)cc23)cc1C1CCCC1 | 0.98 | 1.11 |
| Nc1cccc2c1C(=O)N(C1CCC(=O)NC1=O)C2=O (configuration not stated) [Pomalidomide] | 1.18 | 1.05 |

| Compound | fractional viability (2uM) | fractional viability (10uM) |
| --- | --- | --- |
| Clc1ccc(C(Cn2ccnc2)OCc2ccc(Sc3ccccc3)cc2)c(Cl)c1 (configuration not stated) [Fenticonazole Nitrate] | 0.933 | 0.911 |
| CCCCCCCCCCCCc1ccc(S(=O)(=O)Nc2nncs2)cc1 | 1.06 | 1.05 |
| C[C@H]1COC2=C1C(=O)C(=O)c1c2ccc2c1CCCC2(C)C [Cryptotanshinone] | 0.361 | 0.0832 |
| C=CC(=O)Nc1cc(Nc2nccc(-c3cn(C)c4ccccc34)n2)c(OC)cc1N(C)CCN(C)C | 0.766 | 0.0725 |
| Cc1cc(C)nc(SCC(=O)Nc2ncc(Cc3cccc4ccccc34)s2)n1 | 0.904 | 0.931 |
| Cc1ccc([N+](=O)[O-])cc1S(=O)(=O)N(C)/N=C/c1cnc2ccc(Br)cn12 | 0.428 | 0.422 |
| CN(C)C(=S)NN=C(c1ccccn1)c1ccccn1 | 0.572 | 0.755 |
| C[C@H]1O[C@@H](O[C@H]2[C@@H](O)C[C@H](O[C@H]3[C@@H](O)C[C@H](O[C@H]4CC[C@@]5(C)[C@H](CC[C@@H]6[C@@H]5C[C@@H](O)[C@]5(C)[C@@H](C7=CC(=O)OC7)CC[C@]65O)C4)O[C@@H]3C)O[C@@H]2C)C[C@H](O)[C@@H]1O [Digoxin] | 0.141 | 0.0738 |
| COCCOc1nc(-c2ccc(Cl)c(Cl)c2)n(-c2ccc(NC(=O)CCl)cc2)n1 [MI-2 (MALT1 inhibitor)] | 1 | 0.952 |
| CNC(=O)c1ccccc1Nc1nc(Nc2ccc(N3CCOCC3)cc2OC)ncc1Cl | 0.987 | 0.532 |
| CC(C)(C)OC(=O)Nc1ccc(-c2cc(C(=O)NCCCCCCC(=O)NO)no2)cc1 | 0.367 | 0.171 |
| O=C(Cc1cccc(OC(F)(F)F)c1)Nc1ccc(CCCCc2nnc(NC(=O)Cc3ccccn3)s2)nn1 | 0.25 | 0.2 |
| O=C(c1cc(Cc2n[nH]c(=O)c3ccccc23)ccc1F)N1CCN(C(=O)C2CC2)CC1 | 1.03 | 0.936 |
| Oc1nc(-c2ccc(C(F)(F)F)cc2)nc2c1CSCC2 | 1.13 | 0.683 |
| CCS(=O)(=O)Nc1ccc2c(c1)/C(=C(/Nc1ccc(CN3CCCCC3)cc1)c1ccccc1)C(=O)N2 [Hesperadin] | 0.544 | 0.113 |
| Cc1ccc(NC(=O)Nc2cc(C(F)(F)F)ccc2F)cc1Nc1ccc2c(c1)NC(=O)/C2=C\c1ccc[nH]1 | 0.83 | 0.932 |
| CCNC(=O)C#Cc1ccc2c(C(=Nc3ccc(CN(C)C)cc3)c3ccccc3)c(O)[nH]c2c1 | 0.276 | 0.0913 |
| CN(C)CCNC(=O)c1cccn2c(=O)c3cc4ccccc4cc3nc12 | 0.61 | 0.294 |
| COc1cc2nc(N3CCN(C(=O)C4CCCO4)CC3)nc(N)c2cc1OC (configuration not stated) [Terazosin HCl] | 1.14 | 1.15 |
| COc1ccc(CCNCc2ccc(OCc3ccc(Cl)nc3)c(OC)c2)cc1OC | 1.04 | 0.914 |
| COc1cc2nc(N3CCCC3)nc(NCCCCCN3CCCC3)c2cc1OC | 0.679 | 0.0949 |
| O=C(CSc1nc2c(c(=O)n1-c1ccccc1)SCC2)Nc1ccc(-c2ccccc2)cn1 | 1.09 | 0.948 |
| CC(C)C[C@H](NP(=O)(O)O[C@@H]1O[C@@H](C)[C@H](O)[C@@H](O)[C@H]1O)C(=O)N[C@@H](Cc1c[nH]c2ccccc12)C(=O)O [Phosphoramidon Disodium Salt] | 0.899 | 0.879 |
